Screens: PubChem BioAssay, National Center for Advancing Translational Sciences (NCATS)
NS1 function inh: qHTS Assay for Inhibitors of Influenza NS1 Protein Function | Potency, µM (top dose mostly 46.1 µM), without a hit: at the highest dose activity, positive = more growth | 270,000 compounds, 0.4% hits | AID 2326, 2010; further: potency means the concentration at half of the fitted maximal effect; actives are rising curves; nearly all actives have a fitted effect of over 50% in size
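Recovery from NS1-induced slow growth read by OD600 in budding yeast switched to galactose assay medium (pH 6.0, -URA) at 1:100 dilution. Compound 23 nl per well; the matching strain lacking NS1 serves as control.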
Pf growth 96h: Primary qHTS for delayed death inhibitors of the malarial parasite plastid, 96 hour incubation | 320,000 compounds, 6.9% hits | AID 504834, 2011 | P. falciparum luciferase reporter growth, 96 h | Potency, µM (titrated, usually from 28.7 µM), without a hit: at the top dose activity change, negative = inhibition, usual class: inhibitors; active means well fitted inhibition curve with a large enough effect; inconclusive means small, poorly fitted or top-dose-only effect, or another doubt; inactive means no such curve, though single readings can be large or run the other way; further: potency means the concentration at half of the fitted maximal effect; on the % scale 0 is the no-effect control and ±100 the full control effect
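P. falciparum expressing integrated firefly luciferase, in erythrocytes at 2% hematocrit, 0.05% parasitemia, incubated with compounds 96 h at 37 C, 5% CO2. Growth inhibition read as loss of luminescence; two-generation exposure targets delayed-death apicoplast inhibitors.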
Cycloheximide cs: Cycloheximide Counterscreen for Small Molecule Inhibitors of Shiga Toxin; 300,000 compounds, 12% hits; cell reporter, cycloheximide protein synthesis inhibition counterscreen; AID 2314, 2010; max response, %; in the data active means max response mostly above about 13%, no sharp cut-off; inactive means mostly below about 14%; further: read at 38.3 µM for the half of the compounds with a filed dose; 0% is about no effect
SARS PLpro yeast: qHTS of Yeast-based Assay for SARS-CoV PLP; AID 485353, 2010; Potency, µM (highest dose often 32.9 µM), inactives show top-dose activity, positive = growth rescue, hits mostly activators; S. cerevisiae expressing SARS-CoV PLpro, growth rescue; 330,000 compounds, 0.19% hits; further: potency means the concentration at half of the fitted maximal effect; 0% is about no effect; nearly all actives have a fitted effect of over 55% in size
Shiga inhibitor: A qHTS for Small Molecule Inhibitors of Shiga Toxin. 290,000 compounds, 9.2% hits. Vero cells, Shiga toxin protein synthesis inhibition reporter. AID 2315, 2010. inhibition, % at 38.7 µM; in the data active means inhibition mostly above about 28%, no sharp cut-off; inactive means mostly below about 43%; further: 0% is about no effect
Pf growth 48h: Primary qHTS for delayed death inhibitors of the malarial parasite plastid, 48 hour incubation. P. falciparum luciferase growth in erythrocytes, 48 h. Potency, µM (doses to about 28.7 µM), without a hit: at the highest dose activity change, negative = inhibition, usual class: inhibitors. 310,000 compounds, 5.9% hits. AID 504832, 2011; active means well fitted inhibition curve with a large enough effect; inconclusive means small, poorly fitted or top-dose-only effect, or another doubt; inactive means no such curve, though single readings can be large or run the other way; further: potency means the concentration at half of the fitted maximal effect; on the % scale 0 is the no-effect control and ±100 the full control effect
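First compound was added to culture medium, then infected red cells at 0.1% parasitemia and 2% hematocrit (final). After incubation at 37 C under 5% CO2, luciferase detection reagent was dispensed and light output recorded.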
The depositor's hits bear a star; i = inactive; ? = inconclusive; . = no result given; + = active, no number; [ ] = remark or other dose. Most compounds without a hit are left out; they make up all but 21% or so of the library. Unless noted, the call rests on the fitted dose curve.

SMILES	NS1 function inh	Pf growth 96h	Cycloheximide cs	SARS PLpro yeast	Shiga inhibitor	Pf growth 48h
O=C(/C=C/c1ccccc1)N1CCN(c2ccccn2)CC1	-12%	103%	10	5%	15	17%
O=C1Nc2c(Br)cccc2C1=O	.	.	.	4%	.	.
COc1ccc(Nc2ccc(Cl)nn2)cc1	-2%	1%	15*	5%	54	.
COc1ccc(COC(=O)N/N=C/c2cccs2)cc1	6%	0%	25*	-4%	49*	25%
CCSc1nc2c(c(=O)n(C)c(=O)n2C)n1Cc1ccc(Cl)cc1	-4%	.	.	.	.	.
Nc1nonc1-n1nnc(C(=O)O)c1-c1cccs1	1%	-4%	1	6%	10	-4%
Nc1cc2c(cc1[N+](=O)[O-])OCCOCCOCCO2	3%	43%	6	0%	11	28%
CCNc1nc(NCC)nc(N/N=C/c2ccc(N(C)C)cc2)n1	.	?	5	0%	11	13µM*
CCC(=O)OC1(C(=O)CCl)[C@@H](C)C[C@H]2[C@@H]3CCC4=CC(=O)C=C[C@]4(C)[C@@]3(F)[C@@H](O)C[C@@]21C (some centres undefined)	.	5.2µM*	.	.	.	2.3µM*
N#Cc1c(/N=C/c2ccc(-c3ccc(C(=O)O)c(Cl)c3)o2)sc2c1CCCC2	.	16%	.	1%	.	2%
Cn1cnnc1Sc1cc(N2CCN(S(=O)(=O)c3ccc4ccccc4c3)CC2)ccc1[N+](=O)[O-]	?	-17%	11*	16%	26	?
CC(Oc1cccc(Cl)c1)C(=O)Nc1cc(S(=O)(=O)N2CCOCC2)ccc1N1CCCC1 (centres undefined)	.	0%	.	1%	.	-23%
CCCn1c(SCC(=O)Nc2cc(Cl)ccc2OC)n[nH]c1=O	14%	?	1	2%	-6	.
O=C(CNS(=O)(=O)c1cccs1)N1CCCCC1	1%	?	8	2%	30	14%
COc1cc(CCC(=O)OCC(=O)NCCc2ccc(S(N)(=O)=O)cc2)cc(OC)c1OC	.	.	.	-4%	.	.
CCc1nnc(NC(=O)CSc2nc3c(cc2C#N)CCC3)s1	4%	.	32*	0%	70*	135%
CO/N=C/NC(=O)c1c(OC)ccnc1Oc1cccc(C(F)(F)F)c1	6%	?	-2	2%	1	0%
O=[N+]([O-])c1cccc(-c2noc(COc3ccccc3)n2)c1	.	117%	27*	2%	43	-12%
O=C1NC(=Nc2ccc(F)cc2)SC1Cc1ccc(F)cc1 (centres undefined)	3%	8.3µM*	2	1%	12	9.3µM*
CCN1CCCc2cc(CN(CCN3CCOCC3)C(=S)Nc3ccccc3C)ccc21	.	?	0	0%	-11	-11%
Cc1cc2n(n1)SC(Nc1ccc(F)c(Cl)c1)N2 (centres undefined)	-9%	9%	32*	-49%	+	34%
COc1ccc(/C=N/NC(=O)c2ccc3c(c2)OCO3)cc1	-6%	-4%	27*	1%	102*	-15%[0.00184 µM]
Cc1cc(C(=O)NC2=NCCS2)c2ccccc2n1	.	1%	7	-1%	30	-9%
COc1ccc(-c2cccc(C(=O)Nc3ccc(C)cc3)c2)cc1	12%	125%	1	9%	16	6%
CN(CC(=O)O)Cc1nc2ccccc2[nH]1	-5%	106%	28*	-4%	48	.
SMILES	NS1 function inh	Pf growth 96h	Cycloheximide cs	SARS PLpro yeast	Shiga inhibitor	Pf growth 48h
Cc1ccc(C(=O)OCC(=O)N2CCOCC2)c(C)c1	-3%	61%	18*	1%	39	37%
CCc1nc2ccccc2c(=O)n1CCCCn1c(CC)nc2ccccc2c1=O	-2%	.	.	.	.	.
Cc1ccc(S(=O)(=O)N2CCC(c3nc4c(nnn4Cc4ccccc4)c(=O)[nH]3)CC2)cc1	5%	29%	-3	1%	7	12µM*
c1ccc(-c2ccc(C3=Nn4c(nnc4-c4cccs4)SC3)cc2)cc1	1%	13µM*	-4	-1%	-5	9.3µM*
c1ccc2c3n(nc2c1)CCCO3	.	46%	.	-6%	.	16%
CC(CCc1ccccc1)NS(=O)(=O)c1ccc(Cl)c(C(=O)O)c1 (centres undefined)	10%	29%	-9	3%	-6	-3%
CCn1ccc(C(=O)Nc2ccsc2C(=O)OC)n1	-56%	19%	19	-9%	9	-1%
CC1CCCCC1NC(=O)c1cc2c(=O)n3ccccc3nc2n1C (centres undefined)	3%	2.3µM*	1	15%	23	0%
CCNC(=S)N/N=C(\C)c1ccc2c(c1)OCCO2	-23%	29%	-3	28%	49*	30%
COC(=O)c1cc(C(=O)Nc2ccc(S(=O)(=O)NC(C)(C)C)cc2)cc([N+](=O)[O-])c1	29%	2.6µM*	-1	0%	8	?
Cc1nc(N)sc1-c1csc(N(C)c2ccc(O)cc2)n1	?	21%	23*	-1%	66*	49%
COc1ccc(NC(=S)N(CCc2nc3cc(C)c(C)cc3[nH]2)Cc2cccnc2)cc1	-33%	?	2	-7%	-3	?
CCOC(=O)c1ccc(NC(=O)c2ccc(C)c(S(=O)(=O)N3CCOCC3)c2)cc1	-10%	76%	-1	4%	-5	.
COC(=O)C1=CN(Cc2ccccc2)C=C(C(=O)OC)C1c1cc(F)ccc1F	5%	7.4µM*	6	-3%	-7	7.4µM*
Cc1cn([C@H]2C[C@@H](N=[N+]=[N-])[C@@H](CO)O2)c(=O)[nH]c1=O	1%	.	.	.	.	.
Clc1ccccc1-c1ncc(-c2ccccc2)o1	-34%	134%	26*	0%	.	139%
O=S(=O)(Nc1ccc(Br)cc1)N1CCOCC1	3%	9.3µM*	-1	1%	-1	23%
Cc1ccc(N/N=C2\CC(=O)c3ccccc32)cc1Cl	-5%	2.9µM*	13*	0%	37	4.7µM*
O=C(Nc1ccc(S(=O)(=O)N2CCOCC2)cc1)c1ccc(Cl)cc1Cl	-8%	?	-3	-2%	-11	-17%
CSc1nc2ccc(NC(=O)c3ccc(=O)n(C)n3)cc2s1	-15%	32%	19*	1%	42*	42%
COc1ccccc1N1CCN(C(=O)Cc2c(C(=O)O)[nH]c3ccc(Cl)cc23)CC1	.	i	4	0%	-13	10µM*
COc1ccccc1-n1cc(CN2CCCC(CO)(Cc3cccc(Cl)c3)C2)cn1 (centres undefined)	0%	1%	-2	0%	10	0%
CCCC1(C(=O)OCC)NC(c2ccc(N(C)C)cc2)C2C(=O)N(c3ccccc3)C(=O)C21 (centres undefined)	-1%	.	-1	-19%	8	?
CCOc1ccc(-c2nc(C#N)c(NCc3ccc4c(c3)OCO4)o2)cc1	0%	8.3µM*	20	3%	2	22%
COc1ccc(-c2oc(=O)c3cc(OC)c(OC)cc3c2-c2ccc3c(c2)OCO3)cc1	.	.	.	1%	.	.
